Laboratory results reported in PubChem BioAssay AID1117353 (Cheminformatics & Chemogenomics Research Group (CCRG), …, 2015).
The source made the active and inactive calls. No stated cut-off is given here; in the data, active means inhibition above about 50%; inactive means the rest.

Biological target: Vascular endothelial growth factor receptor 2 (Homo sapiens) (UniProt P35968)
Experiment: Biochemical primary assay, inhibitors of H. sapiens VEGFR2, LANCE Ultra time-resolved FRET readout, NPC library (AID 1117353)
Conditions: LANCE Ultra TR-FRET kinase assay; at 20 µM (top of the series)

Chain of Vascular endothelial growth factor receptor 2 (Homo sapiens) (P35968 whole entry, looked up): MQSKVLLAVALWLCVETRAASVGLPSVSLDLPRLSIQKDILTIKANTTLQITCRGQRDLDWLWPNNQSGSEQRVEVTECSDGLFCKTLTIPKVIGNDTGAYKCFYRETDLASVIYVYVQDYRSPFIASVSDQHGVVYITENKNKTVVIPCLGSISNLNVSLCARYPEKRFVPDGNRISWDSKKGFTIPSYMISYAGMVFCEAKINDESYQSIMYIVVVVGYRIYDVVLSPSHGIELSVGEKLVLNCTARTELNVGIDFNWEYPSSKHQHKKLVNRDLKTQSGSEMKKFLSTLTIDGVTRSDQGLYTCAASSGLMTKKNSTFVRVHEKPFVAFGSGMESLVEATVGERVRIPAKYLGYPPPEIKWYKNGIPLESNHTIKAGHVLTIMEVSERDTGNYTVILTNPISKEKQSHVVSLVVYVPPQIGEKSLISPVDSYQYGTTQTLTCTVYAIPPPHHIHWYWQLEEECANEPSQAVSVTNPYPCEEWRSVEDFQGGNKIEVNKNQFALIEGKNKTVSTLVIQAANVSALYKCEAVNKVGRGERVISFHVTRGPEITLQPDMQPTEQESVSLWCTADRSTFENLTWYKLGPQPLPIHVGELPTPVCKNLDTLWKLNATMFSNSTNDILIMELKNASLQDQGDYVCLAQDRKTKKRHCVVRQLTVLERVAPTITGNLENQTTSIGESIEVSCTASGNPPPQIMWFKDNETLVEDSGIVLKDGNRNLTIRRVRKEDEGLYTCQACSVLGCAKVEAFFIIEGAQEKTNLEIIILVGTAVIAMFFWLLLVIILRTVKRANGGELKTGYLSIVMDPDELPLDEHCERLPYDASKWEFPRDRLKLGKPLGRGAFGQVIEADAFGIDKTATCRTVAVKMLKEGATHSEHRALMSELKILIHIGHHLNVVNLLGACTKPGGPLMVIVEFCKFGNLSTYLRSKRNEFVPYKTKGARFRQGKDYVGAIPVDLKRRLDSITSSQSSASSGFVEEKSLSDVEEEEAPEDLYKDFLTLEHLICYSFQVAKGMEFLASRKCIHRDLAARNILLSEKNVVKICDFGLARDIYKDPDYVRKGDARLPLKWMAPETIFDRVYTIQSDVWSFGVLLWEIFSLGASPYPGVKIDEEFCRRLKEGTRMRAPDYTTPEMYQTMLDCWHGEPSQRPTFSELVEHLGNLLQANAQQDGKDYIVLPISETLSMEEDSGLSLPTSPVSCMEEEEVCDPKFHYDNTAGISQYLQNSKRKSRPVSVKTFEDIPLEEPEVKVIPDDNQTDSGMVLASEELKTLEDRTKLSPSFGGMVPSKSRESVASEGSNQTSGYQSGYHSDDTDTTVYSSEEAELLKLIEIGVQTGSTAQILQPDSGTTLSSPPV

inhibition, inactive:
Nc1ccc2cc3ccc(N)cc3nc2c1 -25.5%
O=c1c(-c2ccccc2)c1-c1ccccc1 28.3%
CCCOc1ccc2nc(NC(=O)OC)[nH]c2c1 10.2%
CCCSc1ccc2nc(NC(=O)OC)[nH]c2c1 -6.58%
Cc1cc2c(C(C)C)c(O)c(O)c(C=O)c2c(O)c1-c1c(C)cc2c(C(C)C)c(O)c(O)c(C=O)c2c1O -2.11%
